Assay outcomes from PubChem.
PAFAH2 FP inh – PAFAH2 (human) inhibition | Q99487 | recombinant PAFAH2, FP-rhodamine activity probe, fluorescence polarization | inhibition, % at 3.39 µM | actives 0.99% (n = 340,000);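 active means inhibition above the mean over all tested compounds plus 3 SD, cut at about 30% in these data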;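 further: inhibitors block probe labeling of enzyme so polarization drops; 0% = enzyme with DMSO and 100% = wells lacking PAFAH2 protein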
PAFAH1B3 FP inh – PAFAH1B3 (human) inhibition | Q15102 | recombinant PAFAH1B3, FP-rhodamine probe, fluorescence polarization | inhibition, % at 3.39 µM | actives 0.28% (n = 340,000);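 active means inhibition above the screen-wide average of all tested compounds plus 3 SD, cut at about 25% in these data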;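 further: 0% = enzyme with DMSO only and 100% = wells lacking PAFAH1B3 protein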
Target sequence (Q15102 whole entry, looked up): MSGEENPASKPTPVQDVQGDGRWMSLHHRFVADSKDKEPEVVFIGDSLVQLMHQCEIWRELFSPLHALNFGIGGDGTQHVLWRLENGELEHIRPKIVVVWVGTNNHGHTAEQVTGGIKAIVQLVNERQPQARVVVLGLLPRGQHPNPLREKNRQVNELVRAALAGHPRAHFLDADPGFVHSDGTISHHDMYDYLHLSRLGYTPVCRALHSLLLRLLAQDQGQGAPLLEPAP
PAFAH1B2 inh – PAFAH1B2 (human) inhibition; actives 1.2% (n = 340,000); recombinant PAFAH1B2, FP-rhodamine activity probe, fluorescence polarization; P68402; inhibition, % at 3.39 µM; AID 492953;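 active means inhibition above the mean of all tested compounds plus 3 SD, cut at about 24% in these data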;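 further: 0% = enzyme with DMSO and 100% = wells lacking PAFAH1B2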
LYPLA1 inh – LYPLA1 (human) inhibition in PME1 counter-screen | recombinant LYPLA1, FP-Rh probe fluorescence polarization | O75608 | AID 2174 | actives 0.16% (n = 320,000) | inhibition, % at 5.9 µM;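 active means inhibition above the mean of all tested compounds plus 3 SD, set per campaign, cut at about 14% in these data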;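 further: inhibitors block serine hydrolase probe labeling of LYPLA1 so polarization falls; 0% = enzyme with DMSO and 100% = wells lacking LYPLA1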
Target sequence (O75608 whole entry, looked up): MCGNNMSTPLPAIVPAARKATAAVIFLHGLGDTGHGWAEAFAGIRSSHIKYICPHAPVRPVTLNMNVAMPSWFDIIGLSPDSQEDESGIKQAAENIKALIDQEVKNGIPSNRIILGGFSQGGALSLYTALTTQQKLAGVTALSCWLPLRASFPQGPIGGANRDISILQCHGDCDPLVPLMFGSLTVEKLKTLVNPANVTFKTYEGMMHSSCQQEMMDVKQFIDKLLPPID
pPAFAH inh – inhibitors of human plasma PAF acetylhydrolase (pPAFAH); Q13093; recombinant pPAFAH, FP-rhodamine probe fluorescence polarization; inhibition, % at 3.39 µM; actives 1.5% (n = 330,000); AID 463082;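 active means inhibition above the mean inhibition across the screen plus 3 SD, cut at about 25% in these data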;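 further: inhibitors block binding of the rhodamine activity-based probe so polarization drops; 0% = enzyme with DMSO and 100% = wells lacking pPAFAH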
LYPLA2 inh – counter-screen for PME1 inhibitors: inhibitors of human LYPLA2; O95372; recombinant LYPLA2, FP-Rh probe fluorescence polarization; inhibition, % at 5.9 µM; actives 0.38% (n = 320,000); AID 2177;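 active means inhibition above the screen-wide mean plus 3 SD, limit set per campaign, cut at about 26% in these data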;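 further: 0% = LYPLA2 with DMSO and 100% = wells lacking LYPLA2 enzyme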
PAFAH2 FP conf – confirmation of human PAFAH2 inhibitors | shares compounds with PAFAH2 FP inh | recombinant PAFAH2, FP-rhodamine activity probe, fluorescence polarization | inhibition, % at 3.39 µM | actives 65% (n = 2,300) | AID 493030;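 active means mean inhibition over three repeats above a set limit taken from the earlier primary screen, cut at about 30% in these data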;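 further: inhibitor blocks binding of rhodamine activity probe so polarization falls; 0% = enzyme with DMSO and 100% = wells lacking PAFAH2 protein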
An asterisk follows results filed as active; · = not tested or not shown. Only some compounds are listed: those with a hit (about 2.9% of all), similar ones and a draw of the others.

SMILES	PAFAH2 FP inh	PAFAH1B3 FP inh	PAFAH1B2 inh	LYPLA1 inh	pPAFAH inh	LYPLA2 inh	PAFAH2 FP conf
CCc1ccc(N(C(=O)C(F)(F)F)C(C(=O)NC2CCCCC2)c2ccncc2)cc1 (stereo unspecified)	0.3	6.6	0.6	-0.6	-1.7	-4.1	·
CN(CC(=O)Nc1ccc(C#N)cc1)Cc1ccc(Cl)cc1Cl	4.5	4.3	7.3	-4.0	2.7	2.7	·
Cc1ccc(CNC(=O)/C=C/c2ccccc2Cl)cc1	-2.1	11.3	4.5	1.1	1.2	-0.1	·
COc1ccc(NC(=O)COC(=O)c2ccc(S(=O)(=O)N3CCCC3)cc2)cc1OC	2.7	4.0	4.8	-3.1	-3.4	6.0	·
COc1ccccc1NC(=O)COC(=O)c1cc2c(s1)CCC2	54.4*	0.6	0.6	·	·	·	38.5*
Cn1c(=O)[nH]c(=O)c2c1nc1n2CCCN1CCc1ccccc1	-2.9	-0.8	-4.3	1.6	3.6	-2.0	·
CCC(CC)NC(=O)COC(=O)c1ccc(OCC(=O)Nc2ccccc2OC)c(OC)c1	59.7*	2.9	-6.4	-1.2	-0.7	2.2	63.4*
O=C(NCCc1ccc(C(F)(F)F)cc1)C1CCC(=O)N(CCCc2ccccc2)C1 (stereo unspecified)	53.0*	0.9	10.8	3.0	11.6	6.7	53.4*
O=C(O)c1cccc(NS(=O)(=O)c2ccc3c(c2)C(=O)c2ccccc2C3=O)c1	22.5	-3.4	6.5	2.5	13.5	8.3	·
CC1(c2ccccc2)NC(=O)N(CC(=O)NCc2cccc(Cl)c2)C1=O (stereo unspecified)	1.0	1.9	-2.5	3.3	-2.2	2.4	·
COc1ccc(NC2CC(=O)N(c3cccc([N+](=O)[O-])c3)C2=O)cc1 (stereo unspecified)	17.7	7.2	0.1	-0.9	2.8	4.9	·
N#Cc1ccccc1NC(=O)COC(=O)c1ccc2c(c1)OCO2	61.6*	8.2	4.3	-0.2	3.9	5.9	53.4*
O=C(OCc1nnc(-c2ccccc2)o1)c1ccc(CO)cc1	54.8*	7.7	0.1	-0.6	1.7	2.4	56.4*
O=C(OCC(=O)N1CCc2ccccc21)c1cccnc1	-10.5	-0.3	1.0	0.3	-0.9	7.6	·
O=C(COC(=O)C1CC2C=CC1C2)NCc1ccccc1Cl (stereo unspecified)	45.5*	1.6	8.3	5.6	16.4	6.8	44.3*
CSc1nc(C)cc(OCNC(=O)c2cccs2)n1	53.9*	10.3	1.3	2.5	5.0	0.6	50.9*
CN(C)c1ccc(C(=O)OCC(=O)c2ccc[nH]2)cc1	68.2*	1.6	2.4	·	7.3	·	68.0*
COc1ccc(/C=C/C(=O)ONC2=NCCCCC2)cc1OC	51.2*	-0.8	1.8	-0.9	3.8	-0.7	44.4*
Cc1c(C)c2c(OCC(=O)Nc3cccnc3)cc3c(c2oc1=O)CCC(C)(C)O3	33.3*	9.9	4.3	3.5	20.2	2.5	11.3
CCc1ccc(C(=O)COC(=O)c2cccs2)cc1	13.8	-0.3	-1.5	-2.3	7.2	10.0	·
CC(=O)c1cccc(NC(=O)COC(=O)c2cccs2)c1	81.0*	0.2	4.5	3.5	8.3	5.4	76.8*
O=C(Cn1c(=O)oc2ccccc21)Nc1cccc(Cl)c1	0.5	2.4	-0.1	-0.3	-3.1	1.8	·
CC(C)(C)NC(=O)COC(=O)c1ccc(NC(=O)CC#N)cc1	67.0*	1.5	3.9	1.4	7.2	5.4	52.9*
CCOc1cccc(/C=N/NC(=S)Nc2ccccc2[N+](=O)[O-])c1O	44.8*	14.9	4.8	-4.8	16.6	-0.6	20.4
CN(C)S(=O)(=O)c1cccc(NC(=O)COC(=O)c2ccc3c(c2)OCO3)c1	55.1*	-0.6	5.8	-1.8	6.8	1.5	56.5*
COc1ccc(Br)cc1/C=N/Nc1cccc(C(=O)O)c1	1.7	0.7	-1.8	4.2	7.2	5.2	·
CC(=O)c1ccc(NC(=O)CCCN2C(=O)COc3ccc(C)cc32)cc1	11.0	2.6	3.0	-2.4	6.2	-0.8	·
Cc1ccc(NC2=C(NCCO)C(=O)c3ccccc3C2=O)cc1	8.6	21.6	-2.7	-6.2	-4.2	-2.8	·
CC(C)n1nccc1N(Cc1ccc(Cl)cc1)S(=O)(=O)c1ccccc1	-4.3	6.2	3.6	2.3	2.4	2.5	·
